Active and inactive are the calls of the source.

The test system of assay [1] is Plasmodium falciparum Sir2 (PF13_0152, Sir2A). The experiment in a line: Plasmodium falciparum Sir2A binding compounds – biochemical, small-molecule microarray, 635 nm fluorescence, primary screen (AID 1098).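 Further: score merges spot fluorescence intensity with its signal-to-noise ratio.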 The note with it: fluorescence 635 nm, higher = more signal.
Assay [2] in a line: probe aDKK1 binding to arrayed compounds – biochemical, biotinylated probe, 635/667 nm fluorescence, primary screen (AID 1099).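 Further: score merges 667nm spot fluorescence with signal to noise across triplicate slides.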 The note with it: small-molecule microarray, higher = more signal.
A short description of assay [3]: probe aCHRDL2 binding to arrayed compounds – biochemical, biotinylated probe, 635/667 nm fluorescence, primary screen (AID 1100). The note with it: small-molecule microarray, higher = more signal.
A short description of assay [4]: change in splice reporter luminescence, either direction, cell-based, HEK293, spliceosome inhibition project, primary screen (AID 1101).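 Further: HEK293 cells carrying a splicing-competent luciferase reporter gene; test concentration not given here.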 The note with it: HEK293 splicing luciferase reporter, 24 h, higher = more signal, called active from +8 up or from −8 down.
Assay [5] deals with Fibroblast growth factor 10 (Homo sapiens) (UniProt O15520). Description: compounds binding fibroblast growth factor 10 – biochemical, small-molecule microarray, 635 nm fluorescence, primary screen (AID 1102). The note with it: FGF10 binding, fluorescence 635 nm, higher = more signal.
Sequence of Fibroblast growth factor 10 (Homo sapiens) (O15520 whole entry, looked up): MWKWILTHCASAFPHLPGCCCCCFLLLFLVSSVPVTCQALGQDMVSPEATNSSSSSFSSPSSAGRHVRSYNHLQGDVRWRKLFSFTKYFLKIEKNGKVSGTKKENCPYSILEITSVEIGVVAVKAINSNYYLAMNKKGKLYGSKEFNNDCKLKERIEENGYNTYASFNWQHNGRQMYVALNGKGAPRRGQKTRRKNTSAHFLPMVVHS
Assay [6] relates to glycogen synthase kinase-3 (GSK3A per assay name; protocol says GSK3B). The experiment in a line: compounds binding glycogen synthase kinase-3 – biochemical, small-molecule microarray, 635 nm fluorescence, GSK3A, primary screen (AID 1103). Further: the record names both GSK3A and GSK3B. The note with it: fluorescence 635 nm, higher = more signal.
The target of assay [7] is Epidermal growth factor receptor (Homo sapiens) (UniProt P00533). Description: compounds binding epidermal growth factor receptor – biochemical, small-molecule microarray, 635 nm fluorescence, primary screen (AID 1104).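 Further: score merges 667 nm emission intensity with spot signal to noise over triplicate slides.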 The note with it: EGFR binding, higher = more signal.
Sequence of Epidermal growth factor receptor (Homo sapiens) (P00533 whole entry, looked up): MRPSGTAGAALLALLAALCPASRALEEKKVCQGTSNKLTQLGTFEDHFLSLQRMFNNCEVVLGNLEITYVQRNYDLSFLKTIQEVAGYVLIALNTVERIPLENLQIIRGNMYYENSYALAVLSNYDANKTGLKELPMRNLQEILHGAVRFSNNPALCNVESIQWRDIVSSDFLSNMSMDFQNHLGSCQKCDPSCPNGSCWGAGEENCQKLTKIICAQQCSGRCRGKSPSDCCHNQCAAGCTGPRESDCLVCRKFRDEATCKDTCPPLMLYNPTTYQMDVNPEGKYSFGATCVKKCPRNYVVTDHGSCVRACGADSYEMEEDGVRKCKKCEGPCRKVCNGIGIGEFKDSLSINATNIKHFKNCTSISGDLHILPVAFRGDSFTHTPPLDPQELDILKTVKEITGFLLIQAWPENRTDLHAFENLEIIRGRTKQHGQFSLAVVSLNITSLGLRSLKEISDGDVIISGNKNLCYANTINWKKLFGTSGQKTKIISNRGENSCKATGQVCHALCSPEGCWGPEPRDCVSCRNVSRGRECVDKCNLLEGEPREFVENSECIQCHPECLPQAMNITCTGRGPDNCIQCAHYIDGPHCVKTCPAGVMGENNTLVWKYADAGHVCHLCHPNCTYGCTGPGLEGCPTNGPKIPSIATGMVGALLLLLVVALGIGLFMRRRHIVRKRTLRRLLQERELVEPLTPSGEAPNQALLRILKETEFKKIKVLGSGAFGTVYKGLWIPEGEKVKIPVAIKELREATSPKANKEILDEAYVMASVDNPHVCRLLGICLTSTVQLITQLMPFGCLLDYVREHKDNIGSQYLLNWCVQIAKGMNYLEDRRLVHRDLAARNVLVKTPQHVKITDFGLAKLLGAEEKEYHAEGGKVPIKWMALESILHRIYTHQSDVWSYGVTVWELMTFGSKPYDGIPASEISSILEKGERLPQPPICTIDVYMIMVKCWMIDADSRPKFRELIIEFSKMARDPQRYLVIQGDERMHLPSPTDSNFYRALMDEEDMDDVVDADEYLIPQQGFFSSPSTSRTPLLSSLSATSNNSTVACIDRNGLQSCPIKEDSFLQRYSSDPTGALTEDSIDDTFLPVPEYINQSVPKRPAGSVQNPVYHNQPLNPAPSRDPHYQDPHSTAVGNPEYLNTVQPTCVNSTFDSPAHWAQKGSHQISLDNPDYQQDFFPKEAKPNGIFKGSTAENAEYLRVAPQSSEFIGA
Assay [8] addresses Follistatin-related protein 3 (Homo sapiens) (UniProt O95633). The experiment in a line: compounds binding follistatin-related protein 3 – biochemical, small-molecule microarray, 635 nm fluorescence, primary screen (AID 1105).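 Further: score merges emission near 667 nm and signal to noise per printed spot across three slides.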 The note with it: FSTL3 binding, higher = more signal.
The target of assay [9] is Dickkopf-related protein 1 (Homo sapiens) (UniProt O94907). The experiment in a line: small molecules binding DKK1 protein – biochemical, small-molecule microarray, 635 nm fluorescence scan, primary screen (AID 1106).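 Further: score merges emission near 667 nm with signal to noise over three replicate slides.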 The note with it: higher = more signal.
Sequence of Dickkopf-related protein 1 (Homo sapiens) (O94907 whole entry, looked up): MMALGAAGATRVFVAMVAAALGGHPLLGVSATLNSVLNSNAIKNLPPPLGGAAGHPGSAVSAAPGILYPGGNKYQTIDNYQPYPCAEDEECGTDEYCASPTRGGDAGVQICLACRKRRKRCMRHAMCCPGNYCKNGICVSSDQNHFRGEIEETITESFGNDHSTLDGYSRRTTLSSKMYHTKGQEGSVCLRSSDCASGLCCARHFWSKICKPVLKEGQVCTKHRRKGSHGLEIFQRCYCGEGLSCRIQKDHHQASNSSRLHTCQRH
Assay [10] deals with Inhibin beta A chain (activin A). The experiment in a line: small molecules binding activin A – biochemical, small-molecule microarray, 635 nm fluorescence scan, primary screen (AID 1107).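 Further: mouse activin A protein probed at 4.33 µg/mL on printed slides; score merges bound-protein fluorescence near 667 nm with spot signal-to-noise.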 The note with it: INHBA, higher = more signal.
Assay [11] deals with Human papillomavirus type 1a protein E7 (residues 44-93). The experiment in a line: small molecules binding HPV E7 44-93 – biochemical, small-molecule microarray, residues 44-93, 635 nm fluorescence, primary screen (AID 1108).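 Further: E7 fragment applied at 1 µg/mL in TBST for 1 h at 4 C; score combines spot fluorescence with its signal to noise ratio.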 The note with it: fluorescence 635 nm, higher = more signal.
The nature of assay [12]: hepatitis C replication reporter changes, two-sided – Huh7 cells, luciferase reporter, HCV replication inhibitor project, primary screen (AID 1109).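 Further: huh7 hepatoma cells harbouring a luciferase neomycin HCV replicon reporter; luciferase luminescence as measure of HCV replicon replication; test concentration not given here.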 The note with it: Huh7 HCV replicon luciferase reporter, 48 h; higher = more signal. A general note: A reporter such as luciferase makes a cellular process visible.
Assay [13] addresses Left-right determination factor 2 (Homo sapiens) (UniProt O00292). Description: small molecules binding LEFTY2 protein – biochemical, small-molecule microarray, 635 nm fluorescence scan, primary screen (AID 1110). The note with it: higher = more signal.
Assay [14] concerns the target Calmodulin-1 (Homo sapiens) (UniProt P0DP23). The experiment in a line: small molecules binding calmodulin-1 with EGTA – biochemical, small-molecule microarray, Cy5-labelled CALM1, profiling panel (AID 1111).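 Further: labelled calmodulin applied in Tris saline Tween buffer holding calcium plus EGTA and DTT.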 The note with it: Cy5-CALM1 binding fluorescence, higher = more signal.
The target is the same in assay [15]. The experiment in a line: small molecules binding Ca-loaded calmodulin-1 – biochemical, small-molecule microarray, Cy5-labelled CALM1, plus calcium, artefact control for SMM control-protein annotation, profiling panel (AID 1112).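 Further: score merges spot fluorescence with signal to noise from triplicate slides.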 The note with it: Cy5-CALM1 binding fluorescence, higher = more signal.
Assay [16] in a line: probe aWnt5a binding to arrayed compounds – biochemical, biotinylated probe, 635/667 nm fluorescence, primary screen (AID 1113).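 Further: score merges 667 nm fluorescence intensity with signal-to-noise per printed feature.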 The note with it: small-molecule microarray, higher = more signal.
Assay [17] in a line: probe aShh binding to arrayed compounds – biochemical, biotinylated probe, 635/667 nm fluorescence, primary screen (AID 1114).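 Further: probe is biotin-labelled aShh protein from a stem cell growth factor screen; measures binding of labelled protein to compounds printed on the slide; score merges feature fluorescence at 667 nm with signal-to-noise.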 The note with it: small-molecule microarray, higher = more signal.
The nature of assay [18]: probe aNog binding to arrayed compounds – biochemical, biotinylated probe, 635/667 nm fluorescence, primary screen (AID 1115).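 Further: probe is biotinylated aNog protein used at 0.15 µg/mL for 1 h at 4 C; z-score combines 667 nm fluorescence of each spot with its signal to noise.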 The note with it: small-molecule microarray, higher = more signal.
Assay [19] addresses Torsin-1A-interacting protein 1 (Homo sapiens) (UniProt Q5JTV8). The experiment in a line: compound microarray binding of lysate hLAP1 – cell lysate, small-molecule microarray, COS7 lysate, 635/667 nm fluorescence, primary screen (AID 1116). The note with it: 635 nm fluorescence, higher = more signal.
The target in assay [20] is Alpha-bungarotoxin (Bungarus multicinctus) (UniProt P60615). Description: compounds binding labelled alpha-BTX control protein – biochemical, small-molecule microarray, Alexa647 label, 635/667 nm fluorescence, artefact control for SMM control protein annotation, profiling panel (AID 1117). The note with it: alpha-BTX-A647 binding fluorescence, higher = more signal.
Sequence of Alpha-bungarotoxin (Bungarus multicinctus) (P60615 whole entry, looked up): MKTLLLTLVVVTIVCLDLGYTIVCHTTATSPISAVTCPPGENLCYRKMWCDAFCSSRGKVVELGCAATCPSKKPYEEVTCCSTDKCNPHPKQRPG

Sequence of Torsin-1A-interacting protein 1 (Homo sapiens) (Q5JTV8 whole entry, looked up): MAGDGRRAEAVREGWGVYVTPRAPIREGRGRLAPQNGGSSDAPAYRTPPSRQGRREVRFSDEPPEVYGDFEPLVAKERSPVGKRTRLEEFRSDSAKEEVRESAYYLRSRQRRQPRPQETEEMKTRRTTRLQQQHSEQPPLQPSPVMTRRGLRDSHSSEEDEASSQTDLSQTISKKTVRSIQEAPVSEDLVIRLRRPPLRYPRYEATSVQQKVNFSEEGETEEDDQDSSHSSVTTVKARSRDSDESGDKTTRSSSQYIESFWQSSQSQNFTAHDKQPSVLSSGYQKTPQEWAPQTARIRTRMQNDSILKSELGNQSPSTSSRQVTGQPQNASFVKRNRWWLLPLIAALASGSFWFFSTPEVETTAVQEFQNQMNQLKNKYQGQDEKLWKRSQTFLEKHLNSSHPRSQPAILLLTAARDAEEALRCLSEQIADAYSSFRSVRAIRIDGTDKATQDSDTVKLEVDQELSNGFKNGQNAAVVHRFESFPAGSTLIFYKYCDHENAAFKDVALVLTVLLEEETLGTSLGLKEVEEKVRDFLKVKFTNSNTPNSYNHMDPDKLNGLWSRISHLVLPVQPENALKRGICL
Sequence of Left-right determination factor 2 (Homo sapiens) (O00292 whole entry, looked up): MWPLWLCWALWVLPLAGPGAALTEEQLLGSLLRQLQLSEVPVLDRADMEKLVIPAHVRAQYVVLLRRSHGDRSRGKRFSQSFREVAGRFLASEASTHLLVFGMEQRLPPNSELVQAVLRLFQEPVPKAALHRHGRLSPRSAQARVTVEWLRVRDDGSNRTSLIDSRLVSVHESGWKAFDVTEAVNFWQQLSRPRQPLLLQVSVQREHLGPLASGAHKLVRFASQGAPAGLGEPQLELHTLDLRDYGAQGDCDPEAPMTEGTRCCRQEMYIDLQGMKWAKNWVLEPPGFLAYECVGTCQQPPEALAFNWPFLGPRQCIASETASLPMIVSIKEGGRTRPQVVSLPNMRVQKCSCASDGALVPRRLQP
Sequence of Follistatin-related protein 3 (Homo sapiens) (O95633 whole entry, looked up): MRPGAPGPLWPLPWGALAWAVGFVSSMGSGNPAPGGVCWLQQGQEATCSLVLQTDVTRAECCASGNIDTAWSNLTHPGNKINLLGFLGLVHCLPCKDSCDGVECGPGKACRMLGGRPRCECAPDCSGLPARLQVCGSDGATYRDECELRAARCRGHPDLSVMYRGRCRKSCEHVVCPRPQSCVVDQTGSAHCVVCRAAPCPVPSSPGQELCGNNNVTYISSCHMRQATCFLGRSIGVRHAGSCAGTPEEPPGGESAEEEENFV

On to `CC(C)N1CC=CC23O[C@@H]4C=CCCOC(=O)C4[C@H]2C(=O)N(CCCCCCO)[C@@H]3C1=O` (stereo not given in full), for which the composite z-score in assay [1] is 0.627; in assay [2], -0.201; in assay [3], 0.587; in assay [5], -1.03; in assay [6], -1.13; in [7] it was -1.13. Further, the composite z-score was -1.22 in assay [8]; -1.59 in [9]; 0.12 in assay [10]; -0.558 in [11]; -1.39 in assay [13]; -0.0847 in assay [14]. For the same compound, the composite z-score in [15] was 0.749; in assay [16], -0.252; in assay [17] it was -0.221; in [18] it was 0.0432; in assay [19], -0.423; in [20] it was -0.866. The z-score in assay [4] was 1.59 (inactive); in assay [12], -0.845.
Regarding `COC(=O)[C@@]1(Cc2ccc(F)cc2)[C@@H]2C(=CC(=O)[C@H]2CC(=O)C(=O)N(C)C)CN1C(=O)c1ccccc1`, the composite z-score in assay [1] is 0.346; in [2], 1.31; in assay [3], 0.921; in [5], 0.625; in assay [6], 1.29; in assay [7], -0.0946. The composite z-score in [8] is 1.06; in [9], -0.251; in [10] it was 0.637; in assay [11], 1.46; in assay [13], 0.45; in [14] it was 1.98. In addition, the composite z-score in assay [15] stood at 1.21; in assay [16], 0.0839; in assay [17], 1.21; in [18], 0.896; in [19], 1.52; in [20], 0.954. In addition, the z-score in assay [4] is -1.17 (inactive); in [12], -2.09.
In the case of `COC(=O)CC=C[C@H](C)[C@@H](OCc1ccccc1Br)C(C)C`, the composite z-score in assay [1] is -0.0201; in [2] it was -0.371; in assay [3], -0.397; in assay [5], 0.321; in assay [6] it was -0.243; in assay [7], 0.195. Moreover, the composite z-score in assay [8] is 0.285; in assay [9], 0.292; in assay [10], 0.0114; in assay [11] it was -0.261; in assay [13] it was 0.551; in assay [14], -0.354. Further, the composite z-score in [15] was -0.679; in [16], -0.0417; in assay [17] it was -0.138; in assay [18], -0.333; in assay [19], -0.173; in assay [20], 1.54. For the same compound, the values for the z-score in assay [4] and in assay [12] were -0.76 (inactive) and 0.0087, respectively.
As to `CC(C)=NOCc1ccc(-c2cc(-c3ccccc3)no2)cc1`, the composite z-score was 0.0628 in [1]; -0.285 in assay [2]; -0.515 in assay [3]; 0.356 in assay [5]; 0.283 in [6]; 0.279 in [7]. For the same compound, the composite z-score was -0.026 in [8]; 0.32 in assay [9]; 0.216 in assay [10]; -0.0501 in [11]; 0.384 in assay [13]; -0.555 in assay [14]. Moreover, the composite z-score in assay [15] is -0.498; in assay [16], -0.0701; in [17], -0.214; in assay [18], -0.139; in [19], 0.0444; in assay [20] it was -0.0299. The results for the z-score in assay [4] and in assay [12] were 0.468 (inactive) and -0.115, respectively.
As to `C=COC[C@H]1CN2[C@@H](CC[C@@H](C)[C@@H]2c2ccc(Br)cc2)C(=O)O1`, the composite z-score in assay [1] is 0.729; in assay [2], -0.41; in [3], -0.601; in assay [5], 0.273; in [6] it was 0.665; in [7], 0.498. For the same compound, the composite z-score stood at 0.694 in [8]; 0.928 in assay [9]; 0.611 in assay [10]; 0.864 in assay [11]; 0.792 in [13]; 0.537 in assay [14]. For the same compound, the composite z-score is -0.092 in [15]; -0.176 in assay [16]; -0.304 in [17]; -0.0286 in [18]; -0.415 in assay [19]; 0.166 in assay [20]. Also, the z-score in [4] is -1.09 (inactive); in [12] it was 0.924.

For the origin of these results see PubChem BioAssay.
